# According to PMC7862700, “An all-to-all approach to the identification of sequence-specific readers for epigenetic DNA modifications on cytosine”:
# What was measured:
# Experiment in all cases: DAPPL (digital affinity profiling via proximity ligation, sequencing); 10 mM Tris-HCl pH 7.5, 50 mM NaCl, 1 mM DTT, 4% glycerol, room temperature, 30 min; GST-TFs on glutathione beads, 16-mer random dsDNA library, 0.1% formaldehyde crosslink after washing; high values mean tight binding
# [1] = molecular target: T1, FLI1 (Homo sapiens, UniProt Q01543 1-452); details: protein: recombinant; tags: N-terminal GST; dsDNA, one strand shown
# T1 sequence: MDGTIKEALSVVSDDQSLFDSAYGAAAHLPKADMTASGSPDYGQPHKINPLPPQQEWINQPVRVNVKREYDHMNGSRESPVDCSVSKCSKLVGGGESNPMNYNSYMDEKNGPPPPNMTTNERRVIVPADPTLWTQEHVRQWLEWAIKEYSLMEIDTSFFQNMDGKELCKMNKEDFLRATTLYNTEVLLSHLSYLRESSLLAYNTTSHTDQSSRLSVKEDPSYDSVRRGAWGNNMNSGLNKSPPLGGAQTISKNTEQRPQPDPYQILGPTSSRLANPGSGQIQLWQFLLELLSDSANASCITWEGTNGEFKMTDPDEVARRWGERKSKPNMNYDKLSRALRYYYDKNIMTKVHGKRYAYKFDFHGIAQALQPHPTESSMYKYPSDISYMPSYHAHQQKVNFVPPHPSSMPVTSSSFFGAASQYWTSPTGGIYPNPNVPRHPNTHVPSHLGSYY
# Method in brief: (§1)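 After expression in yeast as GST fusions, human transcription factors were bound to glutathione beads, DNA-barcoded and mixed with a tag-only sample. The pools were incubated with 200 nmole of a 16-mer random double-stranded DNA library in Tris/NaCl/DTT/glycerol buffer (30 min, room temperature), washed and crosslinked with 0.1% formaldehyde. Proximity ligation with BsaI/T4 ligase ran for 1 h at 37 °C, before PCR amplification and sequencing on an Illumina NextSeq500. Binding signal is a hexamer's read frequency for a factor divided by its frequency for the tag-only sample.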
# [2] = molecular target: T2, ELK1 (Homo sapiens, UniProt P19419 1-428); details: protein: recombinant; tags: N-terminal GST; dsDNA, one strand shown
# T2 sequence: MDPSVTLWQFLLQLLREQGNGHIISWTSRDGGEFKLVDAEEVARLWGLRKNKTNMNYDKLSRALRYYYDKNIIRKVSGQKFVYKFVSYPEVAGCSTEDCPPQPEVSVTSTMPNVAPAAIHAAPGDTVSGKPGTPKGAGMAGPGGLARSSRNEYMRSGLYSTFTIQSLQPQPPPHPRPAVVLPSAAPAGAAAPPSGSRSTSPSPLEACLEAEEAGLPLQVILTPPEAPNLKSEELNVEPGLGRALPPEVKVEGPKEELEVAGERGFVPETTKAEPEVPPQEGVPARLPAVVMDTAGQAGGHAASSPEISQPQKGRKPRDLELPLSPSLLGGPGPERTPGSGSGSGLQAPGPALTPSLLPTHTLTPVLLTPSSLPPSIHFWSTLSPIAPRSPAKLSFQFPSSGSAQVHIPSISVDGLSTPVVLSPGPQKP
# Method in brief: as §1
# [3] = molecular target: T3, GABPA (Homo sapiens, UniProt Q06546 1-454); details: protein: recombinant; tags: N-terminal GST; dsDNA, one strand shown
# T3 sequence: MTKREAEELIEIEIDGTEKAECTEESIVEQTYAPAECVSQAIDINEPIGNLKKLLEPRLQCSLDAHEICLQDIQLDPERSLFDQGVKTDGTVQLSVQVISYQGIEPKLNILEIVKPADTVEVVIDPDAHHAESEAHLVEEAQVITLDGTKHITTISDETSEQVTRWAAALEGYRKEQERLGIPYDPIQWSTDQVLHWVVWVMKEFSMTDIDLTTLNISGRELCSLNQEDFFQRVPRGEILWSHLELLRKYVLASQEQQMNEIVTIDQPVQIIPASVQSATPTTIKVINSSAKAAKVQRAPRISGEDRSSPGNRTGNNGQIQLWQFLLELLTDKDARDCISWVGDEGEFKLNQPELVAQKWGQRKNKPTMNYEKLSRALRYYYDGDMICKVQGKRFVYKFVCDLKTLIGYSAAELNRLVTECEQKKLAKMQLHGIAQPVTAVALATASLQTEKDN
# Method in brief: as §1
# [4] = molecular target: T4, ERG (Homo sapiens, UniProt P11308 1-479); details: protein: recombinant; tags: N-terminal GST; dsDNA, one strand shown
# T4 sequence: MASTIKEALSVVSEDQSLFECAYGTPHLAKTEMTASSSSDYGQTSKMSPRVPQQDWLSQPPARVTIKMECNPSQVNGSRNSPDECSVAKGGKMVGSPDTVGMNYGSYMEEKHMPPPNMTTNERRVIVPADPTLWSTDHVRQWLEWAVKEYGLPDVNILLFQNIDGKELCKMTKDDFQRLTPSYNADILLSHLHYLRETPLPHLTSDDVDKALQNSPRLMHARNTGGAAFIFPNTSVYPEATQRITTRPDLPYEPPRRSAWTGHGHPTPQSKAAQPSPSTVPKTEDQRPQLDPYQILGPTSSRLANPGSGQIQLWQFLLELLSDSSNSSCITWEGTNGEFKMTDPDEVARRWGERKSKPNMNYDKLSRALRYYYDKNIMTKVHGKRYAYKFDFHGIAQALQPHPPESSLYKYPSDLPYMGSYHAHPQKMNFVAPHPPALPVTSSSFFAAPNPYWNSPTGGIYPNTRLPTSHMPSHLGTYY
# Method in brief: as §1
# [5] = molecular target: ELF1 (Homo sapiens, UniProt P32519 1-619); details: protein: recombinant; tags: N-terminal GST; dsDNA, one strand shown
# Chain of ELF1 (P32519 whole entry): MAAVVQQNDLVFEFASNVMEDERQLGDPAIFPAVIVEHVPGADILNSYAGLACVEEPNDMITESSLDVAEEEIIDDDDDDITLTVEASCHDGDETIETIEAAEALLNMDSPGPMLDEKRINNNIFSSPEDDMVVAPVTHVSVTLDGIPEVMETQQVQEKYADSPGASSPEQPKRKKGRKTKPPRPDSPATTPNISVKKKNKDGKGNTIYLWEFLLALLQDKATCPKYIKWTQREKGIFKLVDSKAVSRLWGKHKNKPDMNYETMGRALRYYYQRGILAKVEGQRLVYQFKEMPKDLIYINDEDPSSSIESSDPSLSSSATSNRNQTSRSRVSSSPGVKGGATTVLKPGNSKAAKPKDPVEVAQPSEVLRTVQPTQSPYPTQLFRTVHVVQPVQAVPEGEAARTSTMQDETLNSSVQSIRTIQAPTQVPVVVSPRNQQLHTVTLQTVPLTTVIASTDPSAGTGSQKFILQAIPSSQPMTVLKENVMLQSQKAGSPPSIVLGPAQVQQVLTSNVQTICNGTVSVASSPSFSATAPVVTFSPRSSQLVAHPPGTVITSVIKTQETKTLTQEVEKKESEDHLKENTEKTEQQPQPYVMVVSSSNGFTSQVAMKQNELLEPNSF
# Method in brief: as §1
# [6] = molecular target: T5, EHF (Homo sapiens, UniProt Q9NZC4 1-300); details: protein: recombinant; tags: N-terminal GST; dsDNA, one strand shown
# T5 sequence: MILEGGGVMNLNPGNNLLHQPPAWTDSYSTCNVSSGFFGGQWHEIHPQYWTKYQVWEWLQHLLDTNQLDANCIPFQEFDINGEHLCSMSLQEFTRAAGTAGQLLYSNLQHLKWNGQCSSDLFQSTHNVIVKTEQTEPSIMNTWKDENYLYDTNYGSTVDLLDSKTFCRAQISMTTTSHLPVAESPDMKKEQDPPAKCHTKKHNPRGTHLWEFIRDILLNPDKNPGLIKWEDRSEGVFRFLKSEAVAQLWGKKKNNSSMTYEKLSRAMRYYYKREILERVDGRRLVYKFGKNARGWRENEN
# Method in brief: as §1
# [7] = molecular target: SPI1 (Homo sapiens, UniProt P17947 1-270); details: protein: recombinant; tags: N-terminal GST; dsDNA, one strand shown
# Method in brief: as §1
# [8] = molecular target: SPIB (Homo sapiens, UniProt Q01892 1-262); details: protein: recombinant; tags: N-terminal GST; dsDNA, one strand shown
# Chain of SPIB (Q01892 whole entry): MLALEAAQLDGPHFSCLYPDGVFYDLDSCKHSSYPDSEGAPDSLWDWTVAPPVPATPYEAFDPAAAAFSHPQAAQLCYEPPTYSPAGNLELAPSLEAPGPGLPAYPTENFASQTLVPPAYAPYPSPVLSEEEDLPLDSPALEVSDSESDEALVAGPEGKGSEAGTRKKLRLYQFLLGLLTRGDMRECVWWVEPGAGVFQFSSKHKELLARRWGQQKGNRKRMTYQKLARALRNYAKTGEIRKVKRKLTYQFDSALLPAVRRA
# Method in brief: as §1
# [9] = molecular target: T6, ELK3 (Homo sapiens, UniProt P41970 1-407); details: protein: recombinant; tags: N-terminal GST; dsDNA, one strand shown
# T6 sequence: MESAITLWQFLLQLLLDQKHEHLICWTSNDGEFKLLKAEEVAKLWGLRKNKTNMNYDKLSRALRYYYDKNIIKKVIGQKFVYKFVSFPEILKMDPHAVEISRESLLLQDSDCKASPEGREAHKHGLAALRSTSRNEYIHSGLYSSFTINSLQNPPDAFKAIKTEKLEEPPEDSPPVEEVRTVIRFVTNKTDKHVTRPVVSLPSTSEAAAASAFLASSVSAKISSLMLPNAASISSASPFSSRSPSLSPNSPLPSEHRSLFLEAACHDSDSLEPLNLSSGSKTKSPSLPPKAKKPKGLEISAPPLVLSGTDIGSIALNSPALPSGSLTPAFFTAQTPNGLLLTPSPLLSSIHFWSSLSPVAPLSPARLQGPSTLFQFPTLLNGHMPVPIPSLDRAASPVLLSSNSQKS
# Method in brief: as §1
# [10] = molecular target: T7, FEV (Homo sapiens, UniProt Q99581 1-238); details: protein: recombinant; tags: N-terminal GST; dsDNA, one strand shown
# T7 sequence: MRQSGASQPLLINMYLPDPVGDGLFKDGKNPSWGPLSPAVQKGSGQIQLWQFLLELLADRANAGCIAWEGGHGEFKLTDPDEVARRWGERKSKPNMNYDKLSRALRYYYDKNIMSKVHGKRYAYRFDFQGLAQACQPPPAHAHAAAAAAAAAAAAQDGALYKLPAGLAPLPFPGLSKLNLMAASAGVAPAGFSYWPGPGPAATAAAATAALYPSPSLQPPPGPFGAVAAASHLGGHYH
# Method in brief: as §1
# [11] = molecular target: ETV5 (Homo sapiens, UniProt P41161 1-510); details: protein: recombinant; tags: N-terminal GST; dsDNA, one strand shown
# Chain of ETV5 (P41161 whole entry): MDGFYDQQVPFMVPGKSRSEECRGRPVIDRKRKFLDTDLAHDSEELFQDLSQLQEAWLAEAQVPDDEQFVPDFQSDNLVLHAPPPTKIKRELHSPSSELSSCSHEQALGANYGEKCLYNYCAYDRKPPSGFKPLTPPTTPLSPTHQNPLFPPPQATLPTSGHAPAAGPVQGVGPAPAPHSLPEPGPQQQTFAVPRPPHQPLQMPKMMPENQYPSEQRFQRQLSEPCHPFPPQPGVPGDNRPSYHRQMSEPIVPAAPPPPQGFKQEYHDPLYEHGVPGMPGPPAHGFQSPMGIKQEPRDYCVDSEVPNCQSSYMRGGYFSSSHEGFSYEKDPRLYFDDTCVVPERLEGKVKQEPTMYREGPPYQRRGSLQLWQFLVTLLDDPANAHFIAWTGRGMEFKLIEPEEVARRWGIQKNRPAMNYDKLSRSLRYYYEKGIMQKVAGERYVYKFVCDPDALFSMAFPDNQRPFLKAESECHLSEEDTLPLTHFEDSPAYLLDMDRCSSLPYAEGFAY
# Method in brief: as §1
# [12] = molecular target: HSF1 (Homo sapiens, UniProt Q00613 1-529); details: protein: recombinant; tags: N-terminal GST; chain copies: 3; dsDNA, one strand shown
# Chain of HSF1 (Q00613 whole entry): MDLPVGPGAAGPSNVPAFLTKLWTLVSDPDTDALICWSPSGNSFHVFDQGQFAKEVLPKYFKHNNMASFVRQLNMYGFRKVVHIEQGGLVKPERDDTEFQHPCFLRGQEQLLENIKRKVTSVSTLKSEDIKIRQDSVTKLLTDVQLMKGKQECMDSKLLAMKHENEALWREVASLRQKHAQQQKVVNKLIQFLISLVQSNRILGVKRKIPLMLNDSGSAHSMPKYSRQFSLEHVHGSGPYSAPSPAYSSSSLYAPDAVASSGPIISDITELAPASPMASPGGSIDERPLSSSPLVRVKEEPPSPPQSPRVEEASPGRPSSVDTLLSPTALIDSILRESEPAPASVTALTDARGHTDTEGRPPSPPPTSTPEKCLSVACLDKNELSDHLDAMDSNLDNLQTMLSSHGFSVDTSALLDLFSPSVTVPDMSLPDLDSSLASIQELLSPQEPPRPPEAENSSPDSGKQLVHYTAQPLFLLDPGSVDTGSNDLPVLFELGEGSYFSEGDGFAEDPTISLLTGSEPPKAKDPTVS
# Method in brief: as §1
# [13] = molecular target: T8, SPIC (Homo sapiens, UniProt Q8N5J4 1-248); details: protein: recombinant; tags: N-terminal GST; dsDNA, one strand shown
# T8 sequence: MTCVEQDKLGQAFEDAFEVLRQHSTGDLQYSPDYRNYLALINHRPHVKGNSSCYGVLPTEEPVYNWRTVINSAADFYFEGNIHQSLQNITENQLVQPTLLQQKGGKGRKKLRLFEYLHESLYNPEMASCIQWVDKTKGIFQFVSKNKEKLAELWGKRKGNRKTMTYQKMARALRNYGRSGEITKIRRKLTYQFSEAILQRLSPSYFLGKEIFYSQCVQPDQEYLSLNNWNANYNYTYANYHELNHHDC
# Method in brief: as §1
# [14] = molecular target: ELF4 (Homo sapiens, UniProt Q99607 1-663); details: protein: recombinant; tags: N-terminal GST; dsDNA, one strand shown
# Chain of ELF4 (Q99607 whole entry): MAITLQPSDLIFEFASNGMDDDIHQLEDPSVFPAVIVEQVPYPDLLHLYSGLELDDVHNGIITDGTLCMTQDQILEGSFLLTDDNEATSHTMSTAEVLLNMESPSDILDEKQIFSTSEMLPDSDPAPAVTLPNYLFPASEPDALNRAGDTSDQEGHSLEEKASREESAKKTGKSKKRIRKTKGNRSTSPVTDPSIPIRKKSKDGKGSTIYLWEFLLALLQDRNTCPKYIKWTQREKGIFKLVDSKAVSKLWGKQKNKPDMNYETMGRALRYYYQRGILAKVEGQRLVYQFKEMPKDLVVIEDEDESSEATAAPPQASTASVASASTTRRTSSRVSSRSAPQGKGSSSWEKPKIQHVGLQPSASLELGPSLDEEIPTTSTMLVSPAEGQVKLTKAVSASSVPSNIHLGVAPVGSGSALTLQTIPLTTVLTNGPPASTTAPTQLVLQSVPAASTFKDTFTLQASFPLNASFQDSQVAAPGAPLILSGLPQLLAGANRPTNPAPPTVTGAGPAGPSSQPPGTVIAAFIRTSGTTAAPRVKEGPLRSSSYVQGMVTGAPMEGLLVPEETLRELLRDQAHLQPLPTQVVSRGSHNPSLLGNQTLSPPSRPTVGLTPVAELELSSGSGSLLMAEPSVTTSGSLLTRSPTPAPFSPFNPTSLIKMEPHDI
# Method in brief: as §1
# [15] = molecular target: T9, ELK4 (Homo sapiens, UniProt P28324-2 1-405); details: protein: recombinant; tags: N-terminal GST; dsDNA, one strand shown
# T9 sequence: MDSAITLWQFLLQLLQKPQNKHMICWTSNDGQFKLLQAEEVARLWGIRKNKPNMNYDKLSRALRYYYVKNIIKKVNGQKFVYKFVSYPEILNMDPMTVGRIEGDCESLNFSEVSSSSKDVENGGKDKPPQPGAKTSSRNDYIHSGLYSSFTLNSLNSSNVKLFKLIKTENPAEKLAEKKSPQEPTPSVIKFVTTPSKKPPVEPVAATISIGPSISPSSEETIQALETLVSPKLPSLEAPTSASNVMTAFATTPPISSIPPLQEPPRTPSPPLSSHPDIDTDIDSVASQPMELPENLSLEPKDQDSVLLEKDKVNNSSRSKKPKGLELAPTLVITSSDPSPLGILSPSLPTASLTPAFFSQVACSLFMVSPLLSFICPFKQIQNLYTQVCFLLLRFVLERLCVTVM
# Method in brief: as §1
# [16] = molecular target: T10, ETV2 (Homo sapiens, UniProt O00321 1-342); details: protein: recombinant; tags: N-terminal GST; dsDNA, one strand shown
# T10 sequence: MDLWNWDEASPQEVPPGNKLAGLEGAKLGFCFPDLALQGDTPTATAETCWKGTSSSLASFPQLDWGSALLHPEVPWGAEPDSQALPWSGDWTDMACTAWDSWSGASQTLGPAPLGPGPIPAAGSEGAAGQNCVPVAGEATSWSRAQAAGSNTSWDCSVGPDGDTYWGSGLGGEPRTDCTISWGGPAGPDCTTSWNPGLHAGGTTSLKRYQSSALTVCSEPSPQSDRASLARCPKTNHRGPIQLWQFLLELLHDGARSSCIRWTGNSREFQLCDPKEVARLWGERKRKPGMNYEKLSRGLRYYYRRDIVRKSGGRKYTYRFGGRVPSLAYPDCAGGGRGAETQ
# Method in brief: as §1
# [17] = molecular target: T11, ELF3 (Homo sapiens, UniProt P78545 1-371); details: protein: recombinant; tags: N-terminal GST; dsDNA, one strand shown
# T11 sequence: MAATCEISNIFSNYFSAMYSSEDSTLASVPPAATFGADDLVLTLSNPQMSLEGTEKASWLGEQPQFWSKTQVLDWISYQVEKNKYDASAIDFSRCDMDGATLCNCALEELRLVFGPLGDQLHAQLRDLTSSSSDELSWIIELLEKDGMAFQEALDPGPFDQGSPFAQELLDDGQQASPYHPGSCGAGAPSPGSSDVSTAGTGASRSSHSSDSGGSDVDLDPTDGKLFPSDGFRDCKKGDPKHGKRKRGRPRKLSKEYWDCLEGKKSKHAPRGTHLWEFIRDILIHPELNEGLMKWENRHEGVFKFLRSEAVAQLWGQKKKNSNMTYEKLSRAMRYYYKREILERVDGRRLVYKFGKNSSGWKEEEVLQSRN
# Method in brief: as §1
# [18] = molecular target: CRX (Homo sapiens, UniProt O43186 1-299); details: protein: recombinant; tags: N-terminal GST; dsDNA, one strand shown
# Chain of CRX (O43186 whole entry): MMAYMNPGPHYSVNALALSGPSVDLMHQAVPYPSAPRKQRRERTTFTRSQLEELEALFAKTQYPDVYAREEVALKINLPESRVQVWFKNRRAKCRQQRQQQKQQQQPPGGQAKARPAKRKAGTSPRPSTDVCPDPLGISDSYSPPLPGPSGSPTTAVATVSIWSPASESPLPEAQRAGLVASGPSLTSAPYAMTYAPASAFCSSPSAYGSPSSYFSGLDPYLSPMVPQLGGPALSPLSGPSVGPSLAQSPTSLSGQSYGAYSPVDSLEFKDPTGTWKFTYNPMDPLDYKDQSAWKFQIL
# Method in brief: as §1
# [19] = molecular target: ETV1 (Homo sapiens, UniProt P50549 1-477); details: protein: recombinant; tags: N-terminal GST; dsDNA, one strand shown
# Chain of ETV1 (P50549 whole entry): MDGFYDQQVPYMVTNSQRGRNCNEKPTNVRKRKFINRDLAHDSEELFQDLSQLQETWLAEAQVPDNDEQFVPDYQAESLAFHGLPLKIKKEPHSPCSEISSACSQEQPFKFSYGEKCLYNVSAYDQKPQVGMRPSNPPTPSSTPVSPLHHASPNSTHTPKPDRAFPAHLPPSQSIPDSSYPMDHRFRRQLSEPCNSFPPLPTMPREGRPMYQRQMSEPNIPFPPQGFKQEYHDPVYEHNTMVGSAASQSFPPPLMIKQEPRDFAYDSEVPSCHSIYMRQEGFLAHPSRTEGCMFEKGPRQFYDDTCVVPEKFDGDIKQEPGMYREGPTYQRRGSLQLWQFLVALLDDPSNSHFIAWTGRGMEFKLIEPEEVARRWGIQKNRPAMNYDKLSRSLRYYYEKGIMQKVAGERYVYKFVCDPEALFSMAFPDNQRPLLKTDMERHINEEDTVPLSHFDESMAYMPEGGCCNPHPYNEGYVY
# Method in brief: as §1
sequence,measurement,setting,value
CTTATC,binding signal,[1],"1.18 fold enrichment (6-mer frequency, TF over GST control)"
same,binding signal,[2],"1.15 fold enrichment (6-mer frequency, TF over GST control)"
same,binding signal,[3],"1.16 fold enrichment (6-mer frequency, TF over GST control)"
same,binding signal,[4],"1.1 fold enrichment (6-mer frequency, TF over GST control)"
same,binding signal,[5],"1.21 fold enrichment (6-mer frequency, TF over GST control)"
same,binding signal,[6],"1.08 fold enrichment (6-mer frequency, TF over GST control)"
same,binding signal,[7],"1.2 fold enrichment (6-mer frequency, TF over GST control)"
same,binding signal,[8],"1.21 fold enrichment (6-mer frequency, TF over GST control)"
same,binding signal,[9],"1.09 fold enrichment (6-mer frequency, TF over GST control)"
same,binding signal,[10],"1.2 fold enrichment (6-mer frequency, TF over GST control)"
same,binding signal,[11],"1.13 fold enrichment (6-mer frequency, TF over GST control)"
same,binding signal,[12],"1.6 fold enrichment (6-mer frequency, TF over GST control)"
same,binding signal,[13],"1.34 fold enrichment (6-mer frequency, TF over GST control)"
same,binding signal,[14],"1.12 fold enrichment (6-mer frequency, TF over GST control)"
same,binding signal,[15],"1.18 fold enrichment (6-mer frequency, TF over GST control)"
same,binding signal,[16],"1.03 fold enrichment (6-mer frequency, TF over GST control)"
same,binding signal,[17],"1.14 fold enrichment (6-mer frequency, TF over GST control)"
same,binding signal,[18],"2.44 fold enrichment (6-mer frequency, TF over GST control)"
same,binding signal,[19],"1.18 fold enrichment (6-mer frequency, TF over GST control)"
